Source: PubChem BioAssay (EPA / NIEHS)
The source made the active and inactive calls. Rule for the calls: active = hit-call score of the fitted dose curve at least 0.9, where 1 is the maximum; inactive = score below 0.9.

Columns and labels:
Details in all cases: mRNA level, 48 h; actives raise or lower the signal
[1] = read-out: Cytochrome P450 3A4 (Homo sapiens) (UniProt P08684); assay: LTEA_HepaRG_CYP3A4: Life Technologies and Expression Analysis (LTEA) Assay for CYP3A4 using HepaRG (AID 2283487)
Outline: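 Differentiated HepaRG cells, plated 48 h, then dosed 48 h in serum-free induction medium with 0.5% DMSO, 8 half-log concentrations up to 100 uM, duplicate. CYP3A4 mRNA by qRT-PCR, normalized to ACTB/GAPDH/POLR2A; bidirectional fit versus DMSO.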

[2] = read-out: DNA damage-inducible transcript 3 (DDIT3), DDIT3 (gene 1649); assay: LTEA_HepaRG_DDIT3: Life Technologies and Expression Analysis (LTEA) Assay for DNA damage-inducible transcript 3 (DDIT3) using HepaRG (AID 2283488)
Outline: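 qRT-PCR readout (Fluidigm TaqMan), housekeeping-normalized to ACTB, GAPDH, POLR2A. HepaRG cells, 48 h exposure, 8-point half-log series from 100 uM in 0.5% DMSO, duplicates. Gain or loss of signal fitted against DMSO baseline.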

[3] = read-out: Early growth response protein 1 (EGR1) transcription factor, EGR1 (gene 1958); assay: LTEA_HepaRG_EGR1: Life Technologies and Expression Analysis (LTEA) Assay for Early growth response protein 1 (EGR1) transcription factor using HepaRG (AID 2283490)
Outline: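 EGR1 transcript levels quantified by qRT-PCR (Fluidigm arrays) against three housekeeping genes after 48 h chemical exposure of HepaRG cells. Eight-point half-log series topping at 100 uM, 0.5% DMSO vehicle, analyzed for gain or loss.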

[4] = read-out: Ezrin (EZR), EZR (gene 7430); assay: LTEA_HepaRG_EZR: Life Technologies and Expression Analysis (LTEA) Assay for Ezrin (EZR) using HepaRG (AID 2283491)
Outline: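 EZR transcript levels came from Fluidigm qRT-PCR and were normalized to three housekeeping genes after 48 h chemical exposure of HepaRG cells. Dosing used an 8-point half-log series with a 100 uM top concentration in 0.5% DMSO, tested in duplicate; both directions were fitted versus vehicle.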

[5] = read-out: Cytochrome P450 3A7 (Homo sapiens) (UniProt P24462); assay: LTEA_HepaRG_CYP3A7: Life Technologies and Expression Analysis (LTEA) Assay for CYP3A7 using HepaRG (AID 2283492)
Outline: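 CYP3A7 transcript levels were read by TaqMan qRT-PCR on Fluidigm arrays after 48 h chemical exposure of human HepaRG cells, with housekeeping-gene normalisation. Eight half-log concentrations up to 100 uM in 0.5% DMSO were tested in duplicate.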

CYP3A5 (gene 1577) = assay: LTEA_HepaRG_CYP3A5: Life Technologies and Expression Analysis (LTEA) Assay for CYP3A5 using HepaRG (AID 2283493)
Outline: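 qRT-PCR read-out: CYP3A5 transcript in HepaRG lysates, housekeeping-normalized (ACTB/GAPDH/POLR2A), fitted bidirectionally against 0.5% DMSO baseline. Exposure 48 h, eight half-log concentrations up to 100 uM, duplicates.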

[6] = read-out: Fatty Acid-Binding Protein 1 (FABP1), FABP1 (gene 2168); assay: LTEA_HepaRG_FABP1: Life Technologies and Expression Analysis (LTEA) Assay for Fatty Acid-Binding Protein 1 (FABP1) using HepaRG (AID 2283494)
Outline: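 FABP1 expression by TaqMan qRT-PCR, normalised to three housekeeping genes, in HepaRG cells after 48 h chemical treatment. Eight-point half-log series topping at 100 uM in 0.5% DMSO, duplicates; gain or loss fitted relative to vehicle.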

[7] = read-out: Cytochrome P450 4A22 (Homo sapiens) (UniProt Q5TCH4); assay: LTEA_HepaRG_CYP4A22: Life Technologies and Expression Analysis (LTEA) Assay for Cytochrome P450 4A22 (CYP4A22) using HepaRG (AID 2283495)
Outline: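 HepaRG, 48 h post-plating -> serum-free induction medium; dosed 48 h, duplicate, 8 conc. (100 uM top, half-log), 0.5% DMSO. Readout: CYP4A22 mRNA by qRT-PCR, ACTB/GAPDH/POLR2A normalization; gain/loss fit relative to DMSO.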

[8] = read-out: Glutathione S-Transferase (GSTA2), GSTA2 (gene 2939); assay: LTEA_HepaRG_GSTA2: Life Technologies and Expression Analysis (LTEA) Assay for Glutathione S-Transferase (GSTA2) using HepaRG (AID 2283497)
Outline: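 GSTA2 transcript levels came from Fluidigm TaqMan qRT-PCR normalized to three housekeeping genes, fitted in both directions against DMSO. HepaRG cultures received chemicals for 48 h in serum-free induction medium (0.5% DMSO), 8 half-log concentrations up to 100 uM, duplicate.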

[9] = read-out: Glutamate-cysteine ligase catalytic (GCLC), GCLC (gene 2729); assay: LTEA_HepaRG_GCLC: Life Technologies and Expression Analysis (LTEA) Assay for Glutamate-cysteine ligase catalytic (GCLC) using HepaRG (AID 2283498)
Outline: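 Expression by TaqMan qRT-PCR, normalized to three housekeeping genes (ACTB, GAPDH, POLR2A), with up- or down-regulation fitted against DMSO. HepaRG cells dosed in duplicate for 48 h with 8 half-log concentrations up to 100 uM, vehicle 0.5% DMSO.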

[10] = read-out: growth arrest and DNA damage 45 (GADD45G), GADD45G (gene 10912); assay: LTEA_HepaRG_GADD45G: Life Technologies and Expression Analysis (LTEA) Assay for growth arrest and DNA damage 45 (GADD45G) using HepaRG (AID 2283499)
Outline: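 HepaRG, 48 h exposure, top 100 uM, half-log 8-point series, 0.5% DMSO vehicle, duplicates. Readout: GADD45G transcript by qRT-PCR (Fluidigm array), housekeeping-normalised (ACTB/GAPDH/POLR2A). Bidirectional curve fit vs DMSO baseline.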

[11] = read-out: Glutamate-cysteine ligase regulatory (GCLM), GCLM (gene 2730); assay: LTEA_HepaRG_GCLM: Life Technologies and Expression Analysis (LTEA) Assay for Glutamate-cysteine ligase regulatory (GCLM) using HepaRG (AID 2283500)
Outline: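 HepaRG, 48 h dosing, 100 uM top, half-log x8, 0.5% DMSO vehicle. Readout: GCLM mRNA by TaqMan qRT-PCR, housekeeping-normalized (ACTB/GAPDH/POLR2A). Curves fit bidirectionally vs DMSO baseline.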

[12] = read-out: Glutathione S-transferase M3 (GSTM3), GSTM3 (gene 2947); assay: LTEA_HepaRG_GSTM3: Life Technologies and Expression Analysis (LTEA) Assay for Glutathione S-transferase M3 (GSTM3) using HepaRG (AID 2283501)
Outline: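 qRT-PCR read-out of GSTM3 transcript, normalized to three housekeeping genes, from human HepaRG cells after 48 h chemical exposure. Eight-point half-log series, top 100 uM, 0.5% DMSO vehicle; gain or loss fitted relative to DMSO baseline.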

[13] = read-out: Heat shock 70 kDa protein 1 (HSPA1A), gene 3303; assay: LTEA_HepaRG_HSPA1A: Life Technologies and Expression Analysis (LTEA) Assay for Heat shock 70 kDa protein 1 (HSPA1A) using HepaRG (AID 2283502)
Outline: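 HepaRG, 48 h exposure, 8-pt half-log CRC from 100 uM in 0.5% DMSO, duplicates. Readout: TaqMan qRT-PCR of HSPA1A mRNA, housekeeping-normalized (ACTB/GAPDH/POLR2A). Bidirectional fit vs 0.5% DMSO baseline.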

[14] = read-out: Hypoxia-inducible factor 1-alpha (Homo sapiens) (UniProt Q16665); assay: LTEA_HepaRG_HIF1A: Life Technologies and Expression Analysis (LTEA) Assay for Hypoxia-inducible factor 1 (HIF1A) Trancription factor using HepaRG (AID 2283503)
Outline: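 Gain- or loss-of-signal HIF1A mRNA changes are fitted against a DMSO baseline. HepaRG cultures receive eight concentrations, highest 100 uM, for 48 h in serum-free induction medium with 0.5% DMSO.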

[15] = read-out: 3-Hydroxy-3-Methylglutaryl-CoA Synthase 2 (HMGCS2), HMGCS2 (gene 3158); assay: LTEA_HepaRG_HMGCS2: Life Technologies and Expression Analysis (LTEA) Assay for 3-Hydroxy-3-Methylglutaryl-CoA Synthase 2 (HMGCS2) using HepaRG (AID 2283504)
Outline: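 qRT-PCR read-out of HMGCS2 transcript, normalised to three housekeeping genes, in HepaRG cells after 48 h chemical exposure. Eight-point curves from 100 uM, half-log dilutions, 0.5% DMSO vehicle; gain or loss fitted relative to DMSO baseline.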

HGF (gene 3082) = assay: LTEA_HepaRG_HGF: Life Technologies and Expression Analysis (LTEA) Assay for Hepatocyte Growth Facto (HGF) using HepaRG (AID 2283505)
Outline: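 HepaRG, 48 h dosing, 8-pt half-log series from 100 uM in 0.5% DMSO, duplicates. Readout: TaqMan qRT-PCR of HGF mRNA, housekeeping-normalized; bidirectional curve fit vs DMSO baseline.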

[16] = read-out: Insulin Like Growth Factor 1 (IGF1), IGF1 (gene 3479); assay: LTEA_HepaRG_IGF1: Life Technologies and Expression Analysis (LTEA) Assay for Insulin Like Growth Factor 1 (IGF1) using HepaRG (AID 2283506)
Outline: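 qRT-PCR readout of IGF1 mRNA, normalized to three housekeeping genes, after 48 h chemical exposure of HepaRG cells. Concentrations: 8-point half-log series, top 100 uM, 0.5% DMSO vehicle. Gain or loss fitted against DMSO baseline.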

[17] = read-out: Pro-epidermal growth factor (Homo sapiens) (UniProt P01133); assay: LTEA_HepaRG_EGF: Life Technologies and Expression Analysis (LTEA) Assay for Epidermal growth factor (EGF) using HepaRG (AID 2283489)
Outline: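 qRT-PCR readout of EGF transcript after 48 h chemical exposure of HepaRG cells; eight concentrations from 100 uM down in half-log steps, duplicate wells, 0.5% DMSO vehicle. Bidirectional curve fitting against DMSO baseline.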

Hypoxia-inducible factor 1-alpha (Homo sapiens), sequence (Q16665 whole entry, looked up): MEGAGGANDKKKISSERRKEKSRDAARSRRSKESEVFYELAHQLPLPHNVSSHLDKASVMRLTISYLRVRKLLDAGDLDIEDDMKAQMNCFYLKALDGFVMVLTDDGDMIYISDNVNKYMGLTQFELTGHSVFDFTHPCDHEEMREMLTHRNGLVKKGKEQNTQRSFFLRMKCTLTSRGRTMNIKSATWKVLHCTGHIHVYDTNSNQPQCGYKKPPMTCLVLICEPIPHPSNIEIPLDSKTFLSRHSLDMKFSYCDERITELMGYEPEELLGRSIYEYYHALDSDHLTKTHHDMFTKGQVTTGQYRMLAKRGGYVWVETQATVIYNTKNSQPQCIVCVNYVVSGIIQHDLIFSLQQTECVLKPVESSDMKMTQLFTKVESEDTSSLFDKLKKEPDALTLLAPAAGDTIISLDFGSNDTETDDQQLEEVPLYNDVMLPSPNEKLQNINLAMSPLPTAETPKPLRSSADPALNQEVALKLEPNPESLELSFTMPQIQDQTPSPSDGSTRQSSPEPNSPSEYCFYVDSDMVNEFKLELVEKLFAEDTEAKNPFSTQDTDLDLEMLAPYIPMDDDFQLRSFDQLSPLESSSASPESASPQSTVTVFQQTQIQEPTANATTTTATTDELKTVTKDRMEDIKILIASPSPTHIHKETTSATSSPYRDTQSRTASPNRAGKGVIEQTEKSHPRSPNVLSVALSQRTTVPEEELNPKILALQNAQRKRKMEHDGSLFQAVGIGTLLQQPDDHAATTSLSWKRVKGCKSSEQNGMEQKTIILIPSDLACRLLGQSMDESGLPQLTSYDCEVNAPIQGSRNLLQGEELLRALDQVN
Cytochrome P450 3A4 (Homo sapiens), sequence (P08684 whole entry, looked up): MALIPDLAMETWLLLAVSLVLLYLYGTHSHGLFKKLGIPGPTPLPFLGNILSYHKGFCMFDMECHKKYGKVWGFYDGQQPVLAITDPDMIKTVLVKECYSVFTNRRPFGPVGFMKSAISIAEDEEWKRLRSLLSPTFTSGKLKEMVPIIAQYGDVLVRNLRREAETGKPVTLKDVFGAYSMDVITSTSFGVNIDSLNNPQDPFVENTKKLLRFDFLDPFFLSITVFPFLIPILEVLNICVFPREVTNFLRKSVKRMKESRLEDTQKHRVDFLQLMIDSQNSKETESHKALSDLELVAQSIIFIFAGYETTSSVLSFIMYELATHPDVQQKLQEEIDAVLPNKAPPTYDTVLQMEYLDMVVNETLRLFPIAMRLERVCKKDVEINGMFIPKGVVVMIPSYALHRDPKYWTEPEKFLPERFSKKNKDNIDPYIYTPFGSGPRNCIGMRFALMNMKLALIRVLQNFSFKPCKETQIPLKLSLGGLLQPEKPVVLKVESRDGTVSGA
Cytochrome P450 3A7 (Homo sapiens), sequence (P24462 whole entry, looked up): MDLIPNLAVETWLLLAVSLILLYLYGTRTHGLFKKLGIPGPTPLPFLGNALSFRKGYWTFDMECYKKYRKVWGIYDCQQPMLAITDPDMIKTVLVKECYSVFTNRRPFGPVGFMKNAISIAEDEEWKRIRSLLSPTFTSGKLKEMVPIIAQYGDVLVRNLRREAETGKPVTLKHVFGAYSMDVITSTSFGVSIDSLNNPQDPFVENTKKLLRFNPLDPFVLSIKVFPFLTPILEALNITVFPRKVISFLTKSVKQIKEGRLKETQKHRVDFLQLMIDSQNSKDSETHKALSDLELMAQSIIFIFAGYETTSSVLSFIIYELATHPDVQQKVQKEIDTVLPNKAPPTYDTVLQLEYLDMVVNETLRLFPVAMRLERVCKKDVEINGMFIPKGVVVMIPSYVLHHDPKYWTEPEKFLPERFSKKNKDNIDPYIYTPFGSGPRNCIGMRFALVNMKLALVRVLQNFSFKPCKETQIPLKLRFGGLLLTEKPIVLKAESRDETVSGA

In the case of `COc1cccc(C(=O)NN(C(=O)c2cc(C)cc(C)c2)C(C)(C)C)c1C`, the AC50 [1] is reported as 1.81 µM (active), the outcome [2] is reported as “inactive” and the outcome [3] is reported as “inactive”. The outcome [4] was “inactive”, the AC50 [5] was 5.42 µM (active) and the outcome (CYP3A5 (gene 1577)) was “inactive”. For the same compound, the outcome [6] was “inactive”, the outcome [7] was “inactive” and the outcome [8] was “inactive”. For the same compound, the outcome [9] was “inactive”, the outcome [10] was “inactive” and the outcome [11] was “inactive”. For the same compound, the outcome [12] was “inactive”, the outcome [13] was “inactive” and the outcome [14] was “inactive”. For the same compound, the outcome [15] was “inactive”, the outcome (HGF (gene 3082)) was “inactive” and the AC50 [16] was 74.6 µM (active).
`COP(=O)(OC)C(O)C(Cl)(Cl)Cl` (configuration not stated) was tested, and the outcome [2] was “inactive”, the outcome [17] was “inactive” and the outcome [3] was “inactive”. The outcome [4] was “inactive”, the outcome [6] was “inactive” and the outcome [9] was “inactive”. The outcome [10] was “inactive”, the outcome [11] was “inactive” and the outcome [13] was “inactive”. The outcome [15] was “inactive”, the outcome (HGF (gene 3082)) was “inactive” and the outcome [16] was “inactive”.
For `CN(C)C(=O)Nc1cccc(C(F)(F)F)c1`, the AC50 [1] was 10.4 µM (active), the outcome [2] was “inactive” and the outcome [3] was “inactive”. For the same compound, the outcome [4] was “inactive”, the AC50 [5] was 7.66 µM (active) and the outcome (CYP3A5 (gene 1577)) was “inactive”. The outcome [6] was “inactive”, the outcome [7] was “inactive” and the outcome [8] was “inactive”. For the same compound, the outcome [9] was “inactive”, the outcome [10] was “inactive” and the outcome [11] was “inactive”. For the same compound, the outcome [13] was “inactive”, the outcome [14] was “inactive” and the outcome [15] was “inactive”. For the same compound, the outcome (HGF (gene 3082)) was “inactive” and the outcome [16] was “inactive”.
